RE007 growth inh: less growth of the S. pombe RE007 Vpr strain; S. pombe RE007 Vpr strain, BacTiter-Glo ATP luminescence, 24 h; Potency, µM (highest dose often 92.2 µM), actives largely listed as inhibitors; 0.21% of 360,000 active; active = well fitted falling curve with a large enough effect; inconclusive = small, poorly fitted or top-dose-only effect; inactive = no such curve, though single readings can be large or run the other way; note: nearly all actives have a fitted effect of over 50% in size
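Fission yeast RE007 carrying one integrated HIV-1 vpr copy, seeded at OD 0.01 in PMG+AL medium with 23 nL pinned compound. Grown 24 h at 30 degrees; viability read by BacTiter-Glo luminescence after 5 min.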
Cycloheximide cs: affects cycloheximide protein synthesis inhibition readout, counter-screen | cell reporter, cycloheximide protein synthesis inhibition counterscreen | max response, % | 12% of 300,000 active | AID 2314; in the data active = max response mostly above about 13%, no sharp cut-off; inactive = mostly below about 14%; note: read at 38.3 µM for the half of the compounds with a filed dose
Giardia FBPA inh: inhibitors of Giardia lamblia fructose-1,6-bisphosphate aldolase | A8B2U2 | purified Giardia FBPA | AID 2451 | 0.71% of 290,000 active | Potency, µM (highest dose often 59.6 µM), hits mostly inhibitors; note: nearly all actives have a fitted effect of over 55% in size
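Giardia FBPA (40 nM reagent) was preincubated 10 min at RT with compound (up to 57.5 uM final), then substrate plus GAPDH/TPI/NAD/arsenate coupling system with diaphorase/resazurin was added; resorufin fluorescence (525/598 nm) was read after 20 min.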
Shiga toxin inh: inhibitors of Shiga toxin in Vero cells. AID 2315. inhibition, % at 38.7 µM. 9.2% of 290,000 active. Vero cells, Shiga toxin protein synthesis inhibition reporter; in the data active = inhibition mostly above about 28%, no sharp cut-off; inactive = mostly below about 43%
Tb PYK inh: inhibitors of Trypanosoma brucei pyruvate kinase; Potency, µM (top dose mostly 76.8 µM), usual class: inhibitors; TbPYK enzyme, Kinase-Glo Plus ATP luminescence, 45 min; 0.12% of 410,000 active; AID 624173; Q57TT1; note: nearly all actives have a fitted effect of over 50% in size
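Activity of T. brucei pyruvate kinase was followed by Kinase-Glo Plus luminescence after the enzyme reacted 45 min at room temperature with 130 uM ADP (final) and substrate. Test compounds were added before ADP at multiple concentrations.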
LmPK inhibitor: inhibitors of Leishmania mexicana pyruvate kinase; Q27686; purified LmPK, Kinase-Glo ATP luminescence, 1 h; Potency, µM (doses to about 57.5 µM), hits mostly inhibitors; 0.37% of 290,000 active; AID 1721
Target sequence (Q27686 whole entry, looked up): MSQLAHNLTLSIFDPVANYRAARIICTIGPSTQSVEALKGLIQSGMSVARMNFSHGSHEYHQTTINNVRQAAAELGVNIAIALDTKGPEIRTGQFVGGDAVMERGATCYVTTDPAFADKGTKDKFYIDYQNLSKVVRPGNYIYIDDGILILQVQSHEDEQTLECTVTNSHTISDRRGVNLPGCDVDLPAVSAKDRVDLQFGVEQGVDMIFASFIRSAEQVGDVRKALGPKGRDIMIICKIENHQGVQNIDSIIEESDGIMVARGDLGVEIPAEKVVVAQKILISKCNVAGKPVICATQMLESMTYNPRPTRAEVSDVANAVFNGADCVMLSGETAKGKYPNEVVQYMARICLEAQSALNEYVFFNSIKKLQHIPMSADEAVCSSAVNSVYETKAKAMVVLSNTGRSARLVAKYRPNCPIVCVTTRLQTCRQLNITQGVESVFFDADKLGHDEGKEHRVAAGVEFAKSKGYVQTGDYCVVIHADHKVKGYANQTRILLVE
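Kinase-Glo luminescence read after 1 h RT reaction of 0.1 nM LmPK with 0.5 mM PEP and 0.1 mM ADP. Activity scaled between uninhibited and enzyme-free controls.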
A number is an active result; [ ] = another dose, or the depositor's remark. This excerpt belongs to a sample that is enriched for hits. Unless noted, calls come from the whole dose curve; as a rule, active = well fitted curve in the direction sought with a large enough effect; inconclusive = small, poorly fitted or top-dose-only effect, or another doubt; inactive = no such curve, though single readings can be large; an effect the other way counts as inactive or inconclusive.

What do the screens show for `COc1ccc(-c2csc(NC(=O)CSc3nc(SC)ns3)n2)cc1`?
RE007 growth inh: inactive; Cycloheximide cs: 39; Giardia FBPA inh: inactive; Shiga toxin inh: 57; Tb PYK inh: inactive; LmPK inhibitor: inactive

Results for O=C(Nc1ccc2c(c1)OCCO2)c1cccc(C(=O)Nc2ccc3c(c2)OCCO3)c1 ?
RE007 growth inh: inactive; Cycloheximide cs: 33.8; Giardia FBPA inh: inactive; Shiga toxin inh: 36.5; Tb PYK inh: inactive; LmPK inhibitor: inactive

What do the screens show for `Cc1ccc(CNC(=O)CCC(=O)N2CC3CCCN3c3ccccc32)cc1` (centres undefined)?
Tb PYK inh: inactive

How did COc1ccccc1N1CCN(c2ncccc2-c2nc(-c3ccc(Cl)cc3)no2)CC1 do in these assays?
Tb PYK inh: inactive

How did Cc1ccc(C(=O)Nc2ccc3c(c2)C(=O)NC3=O)cc1 do in these assays?
RE007 growth inh: inactive; Cycloheximide cs: 14; Giardia FBPA inh: inactive; Shiga toxin inh: inactive; Tb PYK inh: inactive; LmPK inhibitor: inactive

Results for CC(=O)c1ccccc1C(=O)N1CCCC(CNC(=O)c2ccc(F)cc2)C1 (centres undefined) ?
RE007 growth inh: inactive; Tb PYK inh: inactive

Results for COc1ccc(-c2nc(CSCC(=O)NCCc3ccc(OC)c(OC)c3)c(C)o2)cc1 ?
Tb PYK inh: inactive

What do the screens show for `O=C1NC(=S)N/C1=C\c1ccc(N2CCOCC2)cc1`?
RE007 growth inh: inactive; Cycloheximide cs: 28; Giardia FBPA inh: inactive; Shiga toxin inh: inactive; Tb PYK inh: inactive; LmPK inhibitor: inactive

How did c1ccc(CNC2CC3CCC2C3)cc1 (centres undefined) do in these assays?
RE007 growth inh: inactive; Tb PYK inh: inactive

What do the screens show for `COc1cc(OC)c(-c2nc3cnccc3n2C)cc1OC`?
RE007 growth inh: inactive; Cycloheximide cs: inactive; Giardia FBPA inh: inactive; Shiga toxin inh: inactive; Tb PYK inh: inactive; LmPK inhibitor: inactive

How did CC(C)N(Cc1ccccc1)C(=O)COC(=O)/C=C/c1cnc2ccccc2n1 do in these assays?
RE007 growth inh: inactive; Cycloheximide cs: 21; Giardia FBPA inh: inactive; Shiga toxin inh: inactive; Tb PYK inh: inactive; LmPK inhibitor: inactive

What do the screens show for `Cc1ccc(C)c(OCc2cc(C(=O)N3CCN(C4CCCCC4)CC3)no2)c1`?
RE007 growth inh: inactive; Tb PYK inh: inactive

What do the screens show for `FC(F)Oc1ccc(NC(=S)NC23CC4CC(CC(C4)C2)C3)cc1`?
RE007 growth inh: inactive; Cycloheximide cs: 24.7; Giardia FBPA inh: inactive; Shiga toxin inh: 58.8; Tb PYK inh: inactive; LmPK inhibitor: inactive

What do the screens show for `Cc1cc2c(s1)c1cnn(Cc3c(F)cccc3F)c(=O)c1n2C`?
Cycloheximide cs: inactive; Shiga toxin inh: inactive

What do the screens show for `O=C(COC(=O)C1CC1)c1c[nH]c2ccccc12`?
RE007 growth inh: inactive; Cycloheximide cs: 57; Giardia FBPA inh: inactive; Shiga toxin inh: 76; Tb PYK inh: inactive; LmPK inhibitor: inactive

How did c1ccc(SCCOCCN2CCOCC2)cc1 do in these assays?
RE007 growth inh: inactive; Cycloheximide cs: 15; Giardia FBPA inh: inconclusive; Shiga toxin inh: inactive; Tb PYK inh: inactive; LmPK inhibitor: inactive

How did COc1ccc(/C=C2/N=C3CCCCCN3C2=O)cc1 do in these assays?
RE007 growth inh: inactive; Cycloheximide cs: 30.2; Giardia FBPA inh: inactive; Shiga toxin inh: 74.9; Tb PYK inh: inactive; LmPK inhibitor: inactive

What do the screens show for `Cc1ccccc1C(=O)Nc1cccc(-c2nc3cccnc3s2)c1`?
Tb PYK inh: inactive

What do the screens show for `O=C(NCc1cccnc1)c1noc2c1CCCCC2`?
RE007 growth inh: inactive; Cycloheximide cs: inactive; Giardia FBPA inh: inactive; Shiga toxin inh: inactive; Tb PYK inh: inactive; LmPK inhibitor: inactive

What do the screens show for `O=C(NCc1ccncc1)c1ccc2nc(Cc3ccccc3F)oc2c1`?
RE007 growth inh: inactive; Cycloheximide cs: 16; Shiga toxin inh: inactive; Tb PYK inh: inactive; LmPK inhibitor: inactive

How did Cc1ccc(C(=O)Nc2nc(C)c(C(=O)N(C)C)s2)o1 do in these assays?
RE007 growth inh: inactive; Cycloheximide cs: 37.2; Giardia FBPA inh: inactive; Shiga toxin inh: 79.7; Tb PYK inh: inactive; LmPK inhibitor: inconclusive
